Results published in PubChem BioAssay (Tox21).
Results filed as inconclusive are left out. Unmarked numbers belong to inactive results. Calls of active or inactive are those of the source. The call rests on the fitted dose curve; in most records, active means well fitted inhibition curve with a large enough effect in the repeat runs; inconclusive means weak or mixed curves; inactive means no such curve, though single readings can be large or run the other way.

Molecular target: Cytochrome P450 2C9 (Homo sapiens) (UniProt P11712)
Sequence (P11712 whole entry, looked up): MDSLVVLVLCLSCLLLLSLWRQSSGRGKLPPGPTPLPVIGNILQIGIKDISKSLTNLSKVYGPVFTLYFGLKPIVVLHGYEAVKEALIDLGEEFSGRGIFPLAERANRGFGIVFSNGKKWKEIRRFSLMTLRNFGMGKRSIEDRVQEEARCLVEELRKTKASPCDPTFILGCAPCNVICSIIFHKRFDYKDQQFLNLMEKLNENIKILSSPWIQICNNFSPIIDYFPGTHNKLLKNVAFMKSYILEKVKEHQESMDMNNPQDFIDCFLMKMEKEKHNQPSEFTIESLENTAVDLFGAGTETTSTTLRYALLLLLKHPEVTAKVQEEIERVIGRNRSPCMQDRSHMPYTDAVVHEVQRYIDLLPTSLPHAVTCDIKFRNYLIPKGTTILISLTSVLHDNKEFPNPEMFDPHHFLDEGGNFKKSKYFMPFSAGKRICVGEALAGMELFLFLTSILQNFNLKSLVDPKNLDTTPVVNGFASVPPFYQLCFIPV
Assay: Cytochrome P450 Family 2 Subfamily C Member 9 (CYP2C9) small molecule antagonists: luciferase reporter qHTS assay (AID 1671198); further: nearly all actives have a fitted effect of over 50% in size
Details: P450-Glo CYP2C9 enzyme assay, luciferin luminescence; series mostly up to 115 µM; activity change, negative = inhibition: at the top concentration
From the text: U.S. Tox21 Program National Center for Advancing Translational Sciences [NCATS] U.S. Environmental Protection Agency [EPA] National Institutes of Environmental Health Sciences [NIEHS] National Toxicology Program [NTP] U.S. Food and Drug Administration [FDA] Tox21 Assay Overview: Cytochrome P450 (CYP) enzymes are membrane-bound hemeproteins that play a key role in metabolism of drugs and xenobiotics. Evaluation of the effect of chemicals on CYP isozymes is useful to minimize the adverse drug reactions and toxicities in drug development process. Tox21 chemicals were tested for their effect on CYP enzyme activities by using P450-Glo (TM) screening systems (Promega Corporation, Madison, WI). These systems provide a luminescent method containing proluciferin substrates and are converted to luciferin products by CYP isozymes. The luciferin products formed are detected with a luciferin detection reagent, and the amount of light produced is proportional to CYP activity. P450-Glo (TM) CYP2C9 screening system (Catalog. No. V9790) was used to detect the compounds that interfere in CYP2C9 activity.
Tox21 Assay Protocol Summary: Two ul of enzyme-substrate mix was dispensed into medium binding white/solid 1536-well plates (Greiner Bio-One North America Inc., Monroe, NC) using a BioRaptr Flying Reagent Dispenser (FRD, Beckman Coulter, Brea, CA). […] The assay plates were incubated at room temperature for 10 min. Then 2 ul of NADPH regeneration solution was added to each well of the assay plates using an FRD and incubated at 37C for 1 h. The reaction was stopped by adding 4 ul of detection reagent using an FRD and after 20 min incubation at room temperature the luminescence signal was measured using a ViewLux plate reader (Perkin Elmer, Shelton, CT). Data were expressed as relative luminescence units.
On the % scale 0 is the no-effect control and ±100 the full control effect; potency means the concentration at half of the fitted maximal effect.

Structure (SMILES) | Potency | activity change, negative = inhibition
Cc1nn(C)c(Oc2ccccc2)c1/C=N/OCc1ccc(C(=O)OC(C)(C)C)cc1 | 2.83 µM (active) | 
CCN(CC)CCOC(=O)C(Cc1cccc2ccccc12)CC1CCCO1 (stereo not given) |  | -2.25% [at 53 µM]
O=CC1CC=CCC1 (stereo not given) |  | -15.3%
CCn1cc(C(=O)O)c(=O)c2cnc(N3CCNCC3)nc21 |  | 2.82% [at 53 µM]
CCc1c(C(=O)NN2CCCCC2)nn(-c2ccc(Cl)cc2Cl)c1-c1ccc(Br)cc1 | 8.94 µM (active) | 
CCCCC/C=C\C/C=C\CCCCCCCC(=O)NC(C)c1ccccc1 (stereo not given) | 2.45 µM (active) | 
O=C(CS)Nc1ccccc1 | 13.8 µM (active) | 
CCCCC |  | -0.902%
C/C=C(/C(=C/C)c1ccc(OC(C)=O)cc1)c1ccc(OC(C)=O)cc1 | 7.76 µM (active) | 
O[C@@H](COc1cccc2ncccc12)CN1CCN(C2c3ccccc3[C@@H]3[C@H](c4ccccc42)C3(F)F)CC1 (stereo not given in full) | 11 µM (active) | 
CC(C)OC(=O)C(C)N(C(=O)c1ccccc1)c1ccc(F)c(Cl)c1 (stereo not given) | 7.96 µM (active) | 
COc1cc(Cl)c(OC)cc1N | 35.6 µM (active) | 
C=CCOc1ccccc1OCC(O)CNC(C)C (stereo not given) |  | 1.68% [at 53 µM]
CCOc1ccc(N=Nc2ccc(/C=C/c3ccc(N=Nc4ccc(OCC)cc4)cc3S(=O)(=O)O)c(S(=O)(=O)O)c2)cc1 |  | -9.15%
CN1C[C@H]2c3ccccc3Oc3ccc(Cl)cc3[C@@H]2C1 |  | -0.82% [at 53 µM]
CCN(CC)CCNC(=O)c1cc(Br)c(N)cc1OC |  | 9.7% [at 53 µM]
NCC(=O)CCC(=O)O |  | -15.7% [at 53 µM]
COc1ccc(C)cc1[N+](=O)[O-] |  | 2.13%
Cc1ccc(N=Nc2c(O)c(C(=O)O)cc3ccccc23)c(S(=O)(=O)O)c1 | 34.5 µM (active) | 
COC(=O)c1ccc(I)cc1S(=O)(=O)NC(=O)Nc1nc(C)nc(OC)n1 | 34.1 µM (active) | 

Structure (SMILES) | Potency | activity change, negative = inhibition
CCCCCCOC(=O)NC(=N)c1ccc(NCc2nc3cc(C(=O)N(CCC(=O)OCC)c4ccccn4)ccc3n2C)cc1 | 3.09 µM (active) | 
CCO[C@H](Cc1ccc(OCCc2ccc(OS(C)(=O)=O)cc2)cc1)C(=O)O |  | -7.12% [at 53 µM]
CCC(=O)O[C@]1(C(=O)CCl)[C@@H](C)C[C@H]2[C@@H]3CCC4=CC(=O)C=C[C@]4(C)[C@@]3(F)[C@@H](O)C[C@@]21C | 30.9 µM (active) | 
Nc1ccc(S(=O)(=O)Nc2ccccc2)cc1 |  | -6.4% [at 53 µM]
O=C(O)C1(C(=O)O)CCC1.[NH2-].[NH2-].[Pt+2] | 8.71 µM (active) | 
O=C(OCCc1ccccc1)c1ccccc1 | 31.7 µM (active) | 
O=P(O)(OCc1ccccc1)OCc1ccccc1 | 22.4 µM (active) | 
C#C[C@]1(O)CC[C@H]2[C@@H]3CCc4cc(OC5CCCC5)ccc4[C@H]3CC[C@@]21C | 19.5 µM (active) | 
COc1cc2nc(N(C)CCCNC(=O)C3CCCO3)nc(N)c2cc1OC (stereo not given) |  | 0.191% [at 53 µM]
O=[N+]([O-])c1cccc(S(=O)(=O)O)c1 | 32.2 µM (active) | 
CN1Cc2cc(C(=O)N3CCC(C4CCNCC4)CC3)ccc2NC(CC(=O)O)C1=O (stereo not given) |  | 2.28% [at 53 µM]
CNCCCCOc1ccccc1Cc1ccccc1 |  | -3.24% [at 53 µM]
CC(C)(C)OCC1CO1 (stereo not given) |  | 1.21%
Cc1oc2c(NC(=O)c3c(Cl)cccc3Cl)cccc2c1C(C)(C)O | 1.59 µM (active) | 
NCCCN1CCOCC1 |  | -12%
O=C(OCCCCCCOC(=O)c1ccccc1)c1ccccc1 | 7.96 µM (active) | 
CCCCCCCCCOS(=O)(=O)O | 22.4 µM (active) | 
CC(=O)OC[C@H]1O[C@@H](n2ncc(=O)[nH]c2=O)[C@H](OC(C)=O)[C@@H]1OC(C)=O |  | -1.19% [at 53 µM]
CCCOC(C(=O)OC1CCN(C)CC1)(c1ccccc1)c1ccccc1 |  | -10.3% [at 53 µM]
COc1cc2nc(Cl)nc(N)c2cc1OC |  | -8% [at 53 µM]
